Records with an inconclusive call do not appear. The source holds several records for some structures; these can differ, active in one and inactive in another. Calls of active or inactive are those of the source. Unless noted, calls come from the whole dose curve; as a rule, active = well fitted curve in the direction sought with a large enough effect; inconclusive = small, poorly fitted or top-dose-only effect, or another doubt; inactive = no such curve, though single readings can be large; an effect the other way counts as inactive or inconclusive.

Test [1] concerns the target Ferritin light chain (Equus caballus) (UniProt P02791). As to the kind of experiment: qHTS Validation Assay for Identification of Novel General Anesthetics (AID 2323). Note: series mostly up to about 77 µM. Put shortly:
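Normalized fluorescence response, scaled between free 1-AMA and 1-AMA/apoferritin complex, fitted to a four-parameter Hill equation for concentration-effect values. Binding mix: 10 uM horse-spleen apoferritin, 50% saturated 1-AMA in PBS; read 380/535 nm after 10 min.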
On the technique in general: Quantitative high-throughput screening tests each substance at several concentrations.

In test [2] the target is ATP-dependent DNA helicase Q1 (Homo sapiens) (UniProt P46063). As to the kind of experiment: qHTS Validation Assay for Inhibitors of RecQ-Like Dna Helicase 1 (RECQ1) (AID 2353). The gist of the method:
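50 nM RECQ1T1 preincubated 15 min with compound in Tris pH 8.0 buffer with MgCl2, DTT, Tween-20 and 2.5 ug/ml poly(dI-dC); started with 200 nM TAMRA/BHQ-2 forked duplex and 2 mM ATP. Unwinding read as fluorescence (525/598 nm), two reads 2 h apart.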

The nature of test [3]: Cytometric Cell-Based qHTS for Inhibitors of the mTORC1 Signaling Pathway in MEF (Tsc2-/-, p53-/-) Cells (AID 2660).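 Note: percent of cells above a phospho-rpS6 to PI ratio cutoff in each well; series mostly up to about 38 µM.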 The gist of the method:
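Tsc2-/-, p53-/- MEFs (empty vector) exposed to compound 24 h at 37 C, fixed, stained with Alexa-488 anti-phospho-rpS6 Ser235/236 and propidium iodide. Acumen laser scanning; phospho-S6/PI ratio thresholded against 7.5 nM rapamycin, reported as % positive cells.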

A short description of test [4]: High Content Imaging Cell-Based qHTS for Inhibitors of the mTORC1 Signaling Pathway in MEF (Tsc2-/-, p53-/-) Cells (AID 2666).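 Note: percent of cells scored positive for phospho-rpS6 Ser235/236 immunostaining by imaging.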 The gist of the method:
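Cells were plated, dosed with compound after 24 hrs, and incubated another 24 hrs at 37 degree Celsius. Fixed cells were immunostained for phospho-rpS6 Ser235/236 and counterstained, and the normalized signal was scored as % active cells against rapamycin and DMSO controls.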

Test [5] can be described thus: Cytometry Cell-Based qHTS for Inhibitors of the mTORC1 Signaling Pathway in MEF cells (AID 2668).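 Note: Tsc2-/- p53-/- mouse embryonic fibroblasts stably re-expressing wild-type Tsc2; percent cells positive for phospho-rpS6 Ser235/236 relative to propidium iodide stain; series mostly up to about 38 µM.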 The gist of the method: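 In MEFs grown in DMEM + 10% FBS, a 24 hrs compound exposure preceded imaging of phospho-rpS6 Ser235/236 by laser-scanning cytometry.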
A short description of test [6]: Validation screen for small molecules that induce DNA re-replication in MCF 10A normal breast cells (AID 463097). Note: nearly all actives have a fitted effect of over 60% in size. Note: potency is the fitted concentration of half-maximal effect. The gist of the method:
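Following 48 hr compound incubation (37 C, 5% CO2), MCF 10A cells receive Hoechst for 40 min at 37 C. Nuclei are then scanned (excitation 405 nm, emission 500-530 nm) for total fluorescence intensity.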

Test [7] deals with DNA polymerase III PolC-type (Bacillus subtilis (strain 168)) (UniProt P13267). Description: qHTS Validation Assay for the Inhibitors of DNA Replication in Gram-Positive Bacteria (AID 485295).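 Note: reconstituted holoenzyme with PolC plus beta clamp SSB and primase; PicoGreen fluorescence of double-stranded DNA made on primed circular M13 template; series mostly up to about 57 µM.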 The gist of the method:
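Inhibition of DNA synthesis by the reconstituted PolC holoenzyme, monitored through PicoGreen staining of dsDNA formed from ssM13Gori, dNTPs and NTPs, with compound preincubation and room-temperature reaction.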

For test [8], the target named is Tumor susceptibility gene 101 protein (Homo sapiens) (UniProt Q99816). As to the kind of experiment: qHTS Validation Assay for Iinhibitors of HIV-1 Budding by Blocking the Interaction of PTAP/TSG101 (AID 485342; calls by dose curve). The gist of the method:
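Compound wells held the Tsg101 binding domain (10 uM) and a FITC-conjugated PTAP peptide (50 nM) in buffer at pH 7.5 containing 0.15 M NaCl and 0.01% Tween 20; polarization was recorded after 20 min, r.t.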

Test [9] in a line: qHTS Validation Assay to Find Inhibitors of Chronic Active B-Cell Receptor Signaling (AID 485345; active = well fitted curve in the direction sought with a large enough effect in the main read-out, with a control signal flat, not every such curve was filed as active; note: potency is the fitted concentration of half-maximal effect). The gist of the method:
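Read-out: ratio of filter-corrected green (IkappaBalpha fusion) to red (native) luciferase signal in doxycycline-induced TMD8 cells after 4 h at 37C. Titration spanned 46 uM–3 nM; Data were normalised to basal cells and 10 uM MG-132 wells.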

Test [10] addresses Beta-2 adrenergic receptor (Homo sapiens) (UniProt P07550). As to the kind of experiment: qHTS validation assay of beta-arrestin-biased ligands of beta2-adrenergic receptor (AID 485366). Put shortly:
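Tango cells expressing recombinant beta2-AR and beta-arrestin with tTA-driven luciferase, in DMEM with 1% FBS. Compounds were titrated up to 46 microM for 18 hr at 37 degrees C. Luminescence was read 15 min after substrate; curves were fitted and class-assigned.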

For test [11], the target named is ATP-dependent 6-phosphofructokinase (Trypanosoma brucei brucei) (UniProt O15648). Description: qHTS Validation Assay to Find Inhibitors of T. brucei phosphofructokinase (AID 485368). The gist of the method: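 Activity was read as ADP production by luminescence (ADP-Glo) after 45 min at room temperature. The enzyme was 1.25nM PFK in 0.1M TEA pH 8.0 with 0.5 mM F6P, 0.1mM ATP and 5 mM MgCl2. Compounds were titrated up to 57 uM and % activity normalized to no-enzyme and full-enzyme controls.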

The nature of test [12]: Quantitative high throughput screen for delayed death inhibitors of the malarial parasite plastid, 96 hour incubation (AID 488745). Note: nearly all actives have a fitted effect of over 70% in size. Note: potency is the fitted concentration of half-maximal effect. The gist of the method:
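Infected erythrocytes were added to compound in Albumax-supplemented RPMI 1640 at 0.1% parasitemia and 2% hematocrit (final), incubated 96 h at 37 C under 5% CO2, then luciferase reagent was added and luminescence measured.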

Test [13] is described as follows: Quantitative high throughput screen for delayed death inhibitors of the malarial parasite plastid, 48 hour incubation (AID 488752). Note: nearly all actives have a fitted effect of over 65% in size. Note: potency is the fitted concentration of half-maximal effect. The gist of the method: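 Readout is firefly luciferase luminescence from a reporter integrated into the parasite genome, with lower signal taken as inhibited growth. Infected red cells (0.1% parasitemia, 2% hematocrit final) are cultured with compound for one 48 h cycle at 37 C.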

Test [14] addresses Thioredoxin reductase 1, cytoplasmic (Rattus norvegicus) (UniProt O89049). Description: qHTS Assay for Inhibitors of Mammalian Selenoprotein Thioredoxin Reductase 1 (TrxR1) (AID 488773).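 Note: drop in NADPH fluorescence over an 8 min run after selenite addition; series mostly up to about 57 µM; nearly all actives have a fitted effect of over 40% in size.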 To be noted: Potency: inhibition. The gist of the method:
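Steps: enzyme (90 nM) plus NADPH (400 uM final), 5 min at ~22 deg C; compound added, 15 min; selenite (400 uM final) added; fluorescence followed for 8 min. Concentration-response curves derived from the normalized delta values.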

Test [15] deals with Flap endonuclease 1 (Homo sapiens) (UniProt P39748). As to the kind of experiment: qHTS Validation Assay for the Inhibitors of Human Flap endonuclease 1 (FEN1) (AID 488816). The gist of the method: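 Readings taken at 0 and 15 min after starting the reaction with 50 nM (final) substrate supplied the signal. Compounds had first sat with 10 nM FEN1 reagent for 15 min at room temperature. Values come from Hill-equation concentration-response fits.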
Chain of Flap endonuclease 1 (Homo sapiens) (P39748 whole entry, looked up): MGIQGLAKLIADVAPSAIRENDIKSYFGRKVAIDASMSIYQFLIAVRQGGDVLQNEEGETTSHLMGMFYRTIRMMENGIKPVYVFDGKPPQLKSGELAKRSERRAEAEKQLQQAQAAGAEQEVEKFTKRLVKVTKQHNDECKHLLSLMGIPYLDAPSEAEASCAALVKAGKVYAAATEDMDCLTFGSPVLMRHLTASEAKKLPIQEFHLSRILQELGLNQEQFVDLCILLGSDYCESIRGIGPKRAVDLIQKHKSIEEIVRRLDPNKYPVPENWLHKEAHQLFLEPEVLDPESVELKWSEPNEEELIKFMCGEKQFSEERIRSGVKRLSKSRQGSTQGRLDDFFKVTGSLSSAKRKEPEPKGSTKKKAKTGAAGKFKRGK

In test [16] the target is M-phase phosphoprotein 8 (Homo sapiens) (UniProt Q99549). As to the kind of experiment: qHTS Validation Assay for Inhibitors for MPP8 Chromodomain Interactions with Methylated Histone Tails (AID 488949). Note: nearly all actives have a fitted effect of over 55% in size. Note: potency is the fitted concentration of half-maximal effect. The gist of the method: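 Chemiluminescent proximity assay: histidine-tag capture via nickel acceptor beads, biotin peptide via streptavidin donor beads. Protein and peptide each at 50 nM, pH 7.4, with 30 min incubations at room temperature for complex formation, compound exposure and bead binding.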
Chain of M-phase phosphoprotein 8 (Homo sapiens) (Q99549 whole entry, looked up): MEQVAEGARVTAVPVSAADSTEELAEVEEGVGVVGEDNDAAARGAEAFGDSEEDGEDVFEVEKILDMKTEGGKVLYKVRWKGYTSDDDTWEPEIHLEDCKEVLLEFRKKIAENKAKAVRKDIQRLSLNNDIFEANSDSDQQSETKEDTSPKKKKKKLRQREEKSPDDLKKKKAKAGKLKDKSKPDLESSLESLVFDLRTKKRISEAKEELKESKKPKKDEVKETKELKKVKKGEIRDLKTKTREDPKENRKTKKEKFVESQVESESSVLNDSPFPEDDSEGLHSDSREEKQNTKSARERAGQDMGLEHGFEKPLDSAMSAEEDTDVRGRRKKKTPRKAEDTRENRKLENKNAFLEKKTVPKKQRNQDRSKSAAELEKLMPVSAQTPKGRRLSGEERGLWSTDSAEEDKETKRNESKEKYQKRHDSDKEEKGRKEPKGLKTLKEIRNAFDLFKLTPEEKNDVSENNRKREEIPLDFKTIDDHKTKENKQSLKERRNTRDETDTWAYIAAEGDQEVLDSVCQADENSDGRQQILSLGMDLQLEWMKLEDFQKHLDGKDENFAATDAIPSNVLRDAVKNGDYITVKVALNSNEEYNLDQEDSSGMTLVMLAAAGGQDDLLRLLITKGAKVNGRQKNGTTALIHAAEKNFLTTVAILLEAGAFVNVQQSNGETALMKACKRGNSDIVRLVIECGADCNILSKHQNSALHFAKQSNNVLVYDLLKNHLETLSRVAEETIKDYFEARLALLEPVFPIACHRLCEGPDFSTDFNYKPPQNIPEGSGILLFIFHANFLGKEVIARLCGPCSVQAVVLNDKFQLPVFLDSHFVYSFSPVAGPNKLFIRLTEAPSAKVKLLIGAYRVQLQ

In test [17] the target is Ubiquitin carboxyl-terminal hydrolase 2 (Homo sapiens) (UniProt O75604). As to the kind of experiment: qHTS Validation Assay for Inhibitors of Ubiquitin-specific Protease USP2a Using CHOP2 as the Reporter (AID 463106). Put shortly:
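10nM USP2 core + cpd, 30min RT; add 25nM Ub-CHOP2/25nM substrate; 60min RT; FI 485/531nm. Buffer Tris pH 8.0, CaCl2, BME, CHAPS. Norm. to NEM = 100% inhibition; time-zero read flags fluorescent artifacts.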

Test [18] addresses Thioredoxin reductase 1, cytoplasmic (Rattus norvegicus) (UniProt O89049). Description: qHTS Assay for Substrates of Mammalian Selenoprotein Thioredoxin Reductase 1 (TrxR1) (AID 488772).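 Note: NADPH fluorescence in the first read after selenite addition and not the 8 min delta; series mostly up to about 57 µM; a drop in NADPH fluorescence below the no-compound background marks a TrxR1 substrate.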 Put shortly: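 Quantitative HTS in Tris-HCl buffer at pH 7.5 with EDTA and Tween-20, using rat TrxR1, 400 uM NADPH and 400 uM selenite (final). A fall in initial NADPH fluorescence relative to background marked substrate behaviour.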

The nature of test [19]: High Content Imaging Cell-Based qHTS for Inhibitors of the mTORC1 Signaling Pathway in MEF Cells (AID 2667). Note: potency is the fitted concentration of half-maximal effect. Put shortly: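 Immunofluorescence for rpS6 phosphorylation in MEFs of Tsc2-/-, p53-/- background rescued with WT Tsc2. Compound exposure lasted 24 hrs. Inhibition was scored against rapamycin-treated control wells.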
The target in test [20] is RecQ-like DNA helicase BLM (Homo sapiens) (UniProt P54132). As to the kind of experiment: qHTS Validation Assay for Inhibitors of Bloom's syndrome helicase (BLM) (AID 2364). Put shortly:
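Forked 20-bp duplex substrate (200 nM, TAMRA/BHQ-2) plus 2 mM ATP added after 15 min compound preincubation with 50 nM enzyme, pH 8.0, poly(dI-dC) 2.5 ug/ml. Strand separation followed by fluorescence (525/598 nm) over 2 h, normalized to enzyme-free and DMSO controls.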

Chain of ATP-dependent DNA helicase Q1 (Homo sapiens) (P46063 whole entry, looked up): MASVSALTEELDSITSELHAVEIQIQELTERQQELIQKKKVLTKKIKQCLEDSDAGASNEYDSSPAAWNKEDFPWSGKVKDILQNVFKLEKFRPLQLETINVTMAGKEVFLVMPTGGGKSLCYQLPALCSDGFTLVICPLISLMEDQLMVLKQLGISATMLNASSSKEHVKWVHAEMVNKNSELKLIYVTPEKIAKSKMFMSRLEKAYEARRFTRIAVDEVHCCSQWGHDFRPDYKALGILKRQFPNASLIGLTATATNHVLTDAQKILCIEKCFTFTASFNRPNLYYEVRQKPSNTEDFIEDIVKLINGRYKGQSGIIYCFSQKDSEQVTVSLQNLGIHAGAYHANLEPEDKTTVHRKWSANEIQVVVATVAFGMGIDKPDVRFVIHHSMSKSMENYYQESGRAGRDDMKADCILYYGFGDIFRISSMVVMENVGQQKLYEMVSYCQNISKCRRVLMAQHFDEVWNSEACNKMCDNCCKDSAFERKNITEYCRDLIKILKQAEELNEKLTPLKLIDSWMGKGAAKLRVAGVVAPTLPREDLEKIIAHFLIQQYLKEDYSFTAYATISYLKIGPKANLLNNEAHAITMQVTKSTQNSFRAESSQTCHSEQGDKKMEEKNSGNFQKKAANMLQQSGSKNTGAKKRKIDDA
Chain of DNA polymerase III PolC-type (Bacillus subtilis (strain 168)) (P13267 whole entry, looked up): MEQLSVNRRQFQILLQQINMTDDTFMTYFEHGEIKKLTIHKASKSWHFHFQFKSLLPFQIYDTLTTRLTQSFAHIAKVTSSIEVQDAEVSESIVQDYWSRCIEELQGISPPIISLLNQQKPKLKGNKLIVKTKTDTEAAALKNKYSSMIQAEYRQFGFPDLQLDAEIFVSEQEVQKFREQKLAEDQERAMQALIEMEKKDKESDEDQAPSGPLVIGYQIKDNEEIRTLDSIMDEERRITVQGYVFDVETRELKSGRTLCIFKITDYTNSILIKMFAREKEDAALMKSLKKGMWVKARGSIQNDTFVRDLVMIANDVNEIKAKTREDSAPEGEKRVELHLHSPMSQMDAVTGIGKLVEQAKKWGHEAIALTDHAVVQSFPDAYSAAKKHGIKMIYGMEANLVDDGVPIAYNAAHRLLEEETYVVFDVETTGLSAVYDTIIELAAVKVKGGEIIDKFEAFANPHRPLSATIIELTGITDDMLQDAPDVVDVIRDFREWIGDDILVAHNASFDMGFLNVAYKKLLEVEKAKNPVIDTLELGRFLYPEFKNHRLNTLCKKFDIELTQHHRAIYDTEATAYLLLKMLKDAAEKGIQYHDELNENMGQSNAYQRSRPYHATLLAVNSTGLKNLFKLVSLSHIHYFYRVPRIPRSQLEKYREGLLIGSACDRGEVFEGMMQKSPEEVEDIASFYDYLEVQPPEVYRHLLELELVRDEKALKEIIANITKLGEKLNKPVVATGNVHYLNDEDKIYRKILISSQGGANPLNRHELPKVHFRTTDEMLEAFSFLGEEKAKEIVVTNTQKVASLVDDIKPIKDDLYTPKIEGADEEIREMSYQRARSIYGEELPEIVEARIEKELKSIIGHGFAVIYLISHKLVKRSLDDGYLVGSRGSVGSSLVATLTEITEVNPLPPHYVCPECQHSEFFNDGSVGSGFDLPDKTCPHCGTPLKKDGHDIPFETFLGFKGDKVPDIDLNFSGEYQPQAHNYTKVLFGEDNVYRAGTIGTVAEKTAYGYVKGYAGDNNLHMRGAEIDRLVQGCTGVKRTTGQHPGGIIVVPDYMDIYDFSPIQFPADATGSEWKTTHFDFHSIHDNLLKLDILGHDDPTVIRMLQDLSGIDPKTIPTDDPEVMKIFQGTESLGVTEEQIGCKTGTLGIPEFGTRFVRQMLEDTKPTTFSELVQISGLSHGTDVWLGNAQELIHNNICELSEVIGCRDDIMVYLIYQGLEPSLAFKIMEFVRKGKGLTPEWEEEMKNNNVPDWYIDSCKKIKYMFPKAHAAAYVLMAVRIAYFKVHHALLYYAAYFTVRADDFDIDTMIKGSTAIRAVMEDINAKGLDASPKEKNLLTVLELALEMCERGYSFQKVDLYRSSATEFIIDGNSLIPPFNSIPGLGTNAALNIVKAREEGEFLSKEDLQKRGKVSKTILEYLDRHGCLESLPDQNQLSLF
Chain of Beta-2 adrenergic receptor (Homo sapiens) (P07550 whole entry, looked up): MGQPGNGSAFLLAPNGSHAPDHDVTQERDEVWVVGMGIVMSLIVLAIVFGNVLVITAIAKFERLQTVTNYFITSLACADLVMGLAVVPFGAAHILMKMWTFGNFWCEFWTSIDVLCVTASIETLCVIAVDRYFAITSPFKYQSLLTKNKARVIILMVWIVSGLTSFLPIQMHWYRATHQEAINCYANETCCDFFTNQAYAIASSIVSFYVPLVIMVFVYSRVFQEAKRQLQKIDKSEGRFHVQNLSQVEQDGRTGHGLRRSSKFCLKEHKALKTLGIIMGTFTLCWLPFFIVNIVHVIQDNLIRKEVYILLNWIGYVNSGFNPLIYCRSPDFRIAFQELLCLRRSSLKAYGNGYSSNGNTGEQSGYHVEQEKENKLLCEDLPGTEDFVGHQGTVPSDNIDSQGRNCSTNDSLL
Chain of Ferritin light chain (Equus caballus) (P02791 2-175 limits assumed): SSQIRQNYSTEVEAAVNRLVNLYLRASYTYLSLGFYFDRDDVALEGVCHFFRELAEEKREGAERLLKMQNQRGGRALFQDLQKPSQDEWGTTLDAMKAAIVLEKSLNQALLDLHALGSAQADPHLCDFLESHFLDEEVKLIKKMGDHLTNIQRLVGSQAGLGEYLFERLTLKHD
Chain of Tumor susceptibility gene 101 protein (Homo sapiens) (Q99816 whole entry, looked up, the tested form may be a part): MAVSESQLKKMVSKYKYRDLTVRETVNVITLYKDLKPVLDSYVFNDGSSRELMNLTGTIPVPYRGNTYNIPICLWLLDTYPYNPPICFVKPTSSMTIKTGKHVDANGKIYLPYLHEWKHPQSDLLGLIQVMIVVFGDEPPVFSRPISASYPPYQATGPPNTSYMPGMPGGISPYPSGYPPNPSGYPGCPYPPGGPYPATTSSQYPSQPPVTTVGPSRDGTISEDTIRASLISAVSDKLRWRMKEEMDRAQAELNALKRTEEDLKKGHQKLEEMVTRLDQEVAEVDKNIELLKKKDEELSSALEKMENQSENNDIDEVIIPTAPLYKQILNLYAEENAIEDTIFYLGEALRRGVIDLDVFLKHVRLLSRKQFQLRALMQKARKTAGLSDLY
Chain of Thioredoxin reductase 1, cytoplasmic (Rattus norvegicus) (O89049 whole entry, looked up): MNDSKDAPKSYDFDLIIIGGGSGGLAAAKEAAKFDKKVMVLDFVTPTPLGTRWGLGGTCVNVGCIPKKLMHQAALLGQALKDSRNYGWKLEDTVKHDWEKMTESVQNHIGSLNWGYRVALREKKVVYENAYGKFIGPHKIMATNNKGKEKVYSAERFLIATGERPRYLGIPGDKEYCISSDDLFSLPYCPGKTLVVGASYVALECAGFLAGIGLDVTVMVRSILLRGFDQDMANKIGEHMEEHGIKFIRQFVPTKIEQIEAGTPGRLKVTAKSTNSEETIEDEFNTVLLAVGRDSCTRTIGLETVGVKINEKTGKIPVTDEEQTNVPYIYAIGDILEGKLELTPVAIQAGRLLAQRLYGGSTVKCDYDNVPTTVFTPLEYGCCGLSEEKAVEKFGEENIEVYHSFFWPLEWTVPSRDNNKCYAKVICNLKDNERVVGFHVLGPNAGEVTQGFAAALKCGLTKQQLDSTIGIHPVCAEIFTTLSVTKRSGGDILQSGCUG

On to `NC(=O)NO`, for which the Potency result in test [1], in test [2], in test [4], in test [5], in [6] and in test [7] was “inactive” in each case. The Potency entry in test [9], in [11], in test [12], in [13], in [14] and in test [15] was “inactive” throughout. Moreover, the Potency result in [16] is “inactive”. Moreover, the call in test [3], in test [8] and in [10] was inactive.

Regarding `CC(C)(Oc1ccc(C2CC2(Cl)Cl)cc1)C(=O)O` (stereo not given), the Potency entry in [1], in test [2], in test [4], in [5], in [6] and in test [17] was “inactive” in each case. Moreover, the Potency entry in [7], in test [9], in [12], in [13], in [14] and in test [15] was “inactive” in each case. Further, the molecule was called inactive in test [3], in [8], in test [10] and in test [18]. The Potency in [16] is 39.8 µM (active) and inactive.

For `COC(=O)Nc1nc2ccc(C(=O)c3cccs3)cc2[nH]1`, the Potency result in test [1], in test [2], in test [4], in test [19], in [17] and in test [7] was “inactive” in each case. In addition, the Potency entry in [14] and in [16] was “inactive” in each case. In addition, the Potency in test [6] is 0.158 µM (active). Also, the molecule was classed as inactive in test [8], in test [10] and in test [18].

For `Cc1cc(C(C)(C)C)c(O)c(C)c1CC1=NCCN1`, the Potency result in [1], in test [2], in test [4], in test [19], in [5] and in test [6] was “inactive” each time. Further, the Potency result in test [7], in [9], in test [11], in test [12], in test [13] and in test [14] was “inactive” throughout. Moreover, the Potency entry in [15] and in [16] was “inactive” throughout. For the same molecule, the molecule was called inactive in [3], in test [8], in [10] and in test [18].

With `CCOC(=O)C(C)(C)Oc1ccc(Cl)cc1`, the Potency result in test [2], in test [20], in test [4], in test [5], in [6] and in test [17] was “inactive” throughout. Moreover, the Potency result in [7], in test [9], in [12], in test [13], in [14] and in [15] was “inactive” each time. Moreover, the Potency result in test [16] is “inactive”. For the same molecule, the outcome in test [3], in test [8], in test [10] and in test [18] was inactive.

In the case of `O=c1c(O)c(-c2ccc(O)c(O)c2)oc2cc(O)cc(O)c12`, the Potency result in test [1], in [4], in test [19], in test [5], in test [6] and in test [14] was “inactive” in each case. Moreover, the result in [3], in test [8], in [10] and in test [18] was inactive.

`Cc1cn([C@H]2C[C@H](N=[N+]=[N-])[C@@H](CO)O2)c(=O)[nH]c1=O`: the outcome in [3], in test [8], in test [10] and in test [18] was inactive. Besides, the Potency result in test [4], in test [19], in test [5], in test [17], in test [7] and in test [9] was “inactive” each time. Further, the Potency entry in test [14], in test [15] and in test [16] was “inactive” in each case.

`O=C(c1ccc(OCCN2CCCCC2)cc1)c1c(-c2ccc(O)cc2)sc2cc(O)ccc12`: the Potency result in test [2], in [4], in test [17], in test [7], in [14] and in test [15] was “inactive” in each case. The Potency in test [6] was 11.2 µM (active); in test [9], 20.6 µM (active); in [16] it was 20 µM (active). Moreover, the molecule was called inactive in test [8], in [10] and in test [18].

As for `CCCCc1oc2ccccc2c1C(=O)c1cc(I)c(OCCN(CC)CC)c(I)c1`, the Potency entry in test [2], in [4], in [17], in test [7], in test [9] and in test [14] was “inactive” throughout. For the same molecule, the Potency result in test [15] and in test [16] was “inactive” throughout. Also, the molecule was called inactive in test [3], in test [8], in test [10] and in test [18]. Also, the Potency in test [19] was 13.1 µM (active); in test [12], 8.28 µM (active); in test [13], 9.28 µM (active).

Values taken from PubChem BioAssay (NCATS).
